The full ranking holds about 33,000 sequences; the median of “E-score (-0.5 to 0.5)” is about -0.011, and the highest 2% start at about 0.28. This excerpt belongs to a sample that is enriched for the highest values.
What follows are sequences tested against T1, Gcr1 (UniProt P07261) (assay: PBM E-score (8-mer binding enrichment) (E-score (-0.5 to 0.5)); higher = stronger / more preferred TF binding). Details: protein concentration: 100 nM; construct: GST-full length.
T1 sequence: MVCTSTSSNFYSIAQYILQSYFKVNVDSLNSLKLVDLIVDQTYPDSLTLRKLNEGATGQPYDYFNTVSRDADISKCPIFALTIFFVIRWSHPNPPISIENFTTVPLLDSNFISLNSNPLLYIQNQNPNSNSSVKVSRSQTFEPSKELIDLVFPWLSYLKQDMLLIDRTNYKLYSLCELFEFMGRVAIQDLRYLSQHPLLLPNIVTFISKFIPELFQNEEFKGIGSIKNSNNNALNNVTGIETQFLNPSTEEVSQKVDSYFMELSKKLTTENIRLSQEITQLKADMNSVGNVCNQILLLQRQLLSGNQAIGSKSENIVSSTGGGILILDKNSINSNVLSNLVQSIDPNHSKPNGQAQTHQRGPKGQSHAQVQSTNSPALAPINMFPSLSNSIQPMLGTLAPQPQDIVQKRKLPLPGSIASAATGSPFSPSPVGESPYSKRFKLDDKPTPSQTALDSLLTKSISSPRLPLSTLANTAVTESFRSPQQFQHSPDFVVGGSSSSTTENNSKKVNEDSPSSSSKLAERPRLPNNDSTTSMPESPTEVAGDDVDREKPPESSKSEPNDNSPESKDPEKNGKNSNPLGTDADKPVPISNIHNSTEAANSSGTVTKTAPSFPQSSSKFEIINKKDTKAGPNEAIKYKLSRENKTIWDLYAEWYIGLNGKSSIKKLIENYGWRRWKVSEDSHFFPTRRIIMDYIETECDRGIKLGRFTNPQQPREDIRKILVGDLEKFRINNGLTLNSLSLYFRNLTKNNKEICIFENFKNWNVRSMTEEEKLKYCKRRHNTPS
Protocol: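 Universal 'all 10-mer' protein binding microarrays (Agilent AMADID 015681) probed with GST-tagged S. cerevisiae TFs (full-length or DBD) made by in vitro transcription/translation (PURExpress), about 100-200 nM. Bound TF was detected with fluorescent anti-GST. Each ungapped 8-mer (which stands for itself and its reverse complement) is scored by the PBM enrichment score (E-score), a modified Wilcoxon-Mann-Whitney statistic from -0.5 to +0.5, computed with the Universal PBM Analysis Suite. Scale: above 0.35 generally sequence-specific binding.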

Sequence	PBM E-score
ACACTGAG	-0.126
AACTGGCA	0.0707
CTATCGAC	-0.0454
GGGGATAC	0.0984
CAACCGGA	0.206
AAGCTTCT	0.184
AAGAACCT	0.2
CCCTATAA	0.141
ATGGCGCA	-0.122
CTAGTGTA	0.127
GATCCCCA	0.28
AGGATTCA	-0.164
ACTCTTCT	0.0323
CGGGCCGC	0.0123
AATTCGAT	-0.0107
GGCTATGA	-0.188
ACAGACAA	0.0204
GAGCTGCC	0.187
CGAAGTTA	0.0921
CCACAATA	0.3
GCCAAAAC	0.128
AGGCTATC	-0.243
CGGGCGCA	0.0492
AGACGCGA	0.214
AGCATCAC	0.00094

Sequence	PBM E-score
AGTCAGCG	0.0668
CGGCTCCC	0.34
AAGCACCA	0.0436
ATAGCTGA	-0.0965
CTCCGCGA	0.0908
CCACAAAG	0.16
GCTTCCCA	0.386
AGAGGAAC	0.177
TGGAACAA	-0.0703
CCGGCACC	0.28
CTTCCACA	0.349
ACACCTTA	0.0539
GAAGCTAC	0.323
GGTGCCGA	0.285
AGAATGTG	-0.221
ATAATTGC	-0.00448
GAGATCCA	0.174
CATTCGGA	0.00656
AAGACTCC	0.0934
GCGCCCTA	0.319
ATGGCATC	0.175
GCGTCTAA	0.357
ACCTGTAC	0.0266
AGGAATGG	0.0654
ATCGGATA	0.0757

Sequence	PBM E-score
CGGGATTA	-0.0698
CCAAGGTC	-0.0561
GCTACCAA	0.179
CGGTTGGA	0.0351
CGAAATAG	0.131
ACGGTGGG	0.116
CCGTCCCC	0.00017
AGTGGTAG	0.318
CGGAATCA	0.0684
AAATCGCA	-0.021
AAGAGGAG	-0.0404
AGTGCGCG	-0.037
CCACAAAA	0.282
AGACGCGC	0.289
GCGTCTCC	0.317
CTTCCTAA	0.294
CGATCAAG	-0.0812
GCGCTGCC	0.0863
CGGATCGC	-0.0306
AGGATTCC	0.373
TGAAACAA	0.0585
GGCGGGGA	0.304
AAATTTGC	0.109
GCACGCCA	-0.0682
GCTGATCC	-0.0746

Sequence	PBM E-score
TGACGCCA	-0.0776
GGCGCCAC	0.253
GGCTACTA	0.219
ACCGTCCT	-0.196
ACCGAATA	-0.0481
ACTACTCG	0.0127
CACCGGTC	-0.271
CAGACGCG	0.136
ACCCTAGT	-0.0547
GCCGAATA	0.2
CCCATTTA	0.293
AGGACGCG	0.283
GCGAAGCC	0.1
CCACCCTC	-0.00165
TATGAAGA	0.0942
CTTTTTGA	0.115
ATTGCGGG	-0.0146
GTGCACTA	-0.146
ATGCTGGA	0.0516
AGGGAGCC	0.296
CAGGCAGG	-0.143
GGTGGGAA	0.0991
AGTCTGCA	-0.179
CAAGCGCG	-0.0724
ATCTAGAT	0.0364

Sequence	PBM E-score
AATTCCAG	0.274
AACTACTA	0.288
ACTACCCA	-0.135
CCTAAATA	0.129
CAAGCCCA	-0.244
ACGGTGTC	-0.168
GGGATCCC	0.419
CGGTGCAC	-0.105
AGGGCTTA	-0.262
AAGAAGCC	0.401
CACCCGGA	0.136
GATGCGGC	0.299
AAATTCAG	0.169
AAATCCAA	0.142
CAAGCCTC	-0.0336
ACCGTGGG	-0.00593
AACCAGAT	0.228
ACTGATCA	-0.148
AGGACGCA	0.0414
CCGCAGCG	0.0315
GCCCGGCA	-0.0489
CCCTGTAC	-0.0614
ATCCTGAC	0.163
AGAATCCA	0.249
CCGAAGCC	0.136

Sequence	PBM E-score
AAGATTCC	0.271
GCCTCTAA	0.265
CGATTCCA	0.178
CAAGCGGA	-0.137
AAGGCGAA	-0.0278
ATCTAGCC	0.0906
CCTTCCGA	-0.12
AGGCGAGC	-0.0288
CGACGCCC	0.287
AGCATCCC	0.33
ATTGGAAC	0.221
CTTTTGAA	0.1
ATGGATGA	-0.0514
ACAAGATC	0.0465
ACTTGCAC	-0.126
AAGAGGCG	0.0559
ATAGAAGC	0.315
CTAGCTTA	-0.172
AAGGTATC	0.158
CAGCATCG	0.0157
AGGCTGCA	-0.0233
AGGCACCT	0.16
AATTTGTC	-0.00767
CACGGCCG	-0.152
AGCTGCCA	0.385

Sequence	PBM E-score
TGAACCCA	0.0317
CAATAGCG	0.025
GTGGTAGA	-0.166
AGTTGGCG	0.0665
CAGGCTTC	0.213
AAAGTAAT	0.154
CGCAGCTA	0.34
CACGCCTC	-0.0746
GTCGTTGA	-0.219
CACGGAGC	0.101
ATAGAAGG	0.0701
GCGCATCA	0.0737
ACGCGCCA	0.196
AAGTTCGA	0.0312
CCATTTAA	0.304
GACATCCC	0.0126
GGGTGCCA	0.414
GAGGTGCA	-0.125
CCAGCTGC	0.218
GGGAACCC	0.336
CGAAAGGC	0.0349
GGTGCTTA	0.259
AGTGGAGC	0.32
CGGGTGCC	0.377
AGAAGCCT	0.273

Sequence	PBM E-score
CGCTGCCA	0.185
ATGGATGC	0.389
AAGCTGCC	0.347
GCCCTGTA	0.0785
GTGAGAAC	-0.0123
ACATCCGA	-0.104
GGGTTGCA	-0.0951
GAAGTAAA	-0.0223
AGTCCCGG	0.108
CAGCTTCC	0.457
CGTGCATC	0.00547
ATATCCCA	0.116
CAGATAGA	0.0277
CTATCCCA	-0.0348
AGAGGATG	0.315
AAGGATGA	-0.116
ATCATAGG	0.0674
AGCATCTA	0.319
AGGGGAAA	0.0362
TGATACCA	0.107
AACGTCTA	0.00101
AGGTATCA	0.0276
GCATCCTA	0.4
CAGGGTGC	0.234
AGCACACC	-0.188

Sequence	PBM E-score
CGCCAAAG	0.0195
GGGGGCGA	-0.0875
CGAAGCCC	0.268
AGGCGCCG	0.354
GGACGCCC	0.441
GATCTGAA	-0.0028
GCGGCGAC	0.148
AATAGGAT	0.187
AGTATAAA	0.0707
AGGCAGAT	0.0845
ACGCAACC	0.121
CTGGATTA	0.246
AGCATCTC	0.121
CCGAGTCA	-0.25
GAACCCCA	0.344
GATGCTAC	0.338
ACCGGAAG	0.303
AGTGTCCA	0.057
ATCCAAAA	0.282
AGAGGATA	-0.0247
GTACTGGA	0.235
CGCTGAGC	0.0119
CGTGGTGA	-0.09
TGGAGCCA	0.205

From the supplement of paper PMC3334620
